Test systems include DU-145 prostate; K-562 leukemia; MALME-3M melanoma; MDA-MB-231 breast; RXF 393 renal; SF-268 CNS; SF-295 CNS; SF-539 CNS; UACC-257 melanoma; M14 melanoma.
What all share (experiment): NCI-60 one-dose screen, 48 h (100 = growth as untreated, 0 = no growth, -100 = all killed)
Common to all, as to conditions: 10 µM unless noted

Molecules are shown by their SMILES. This is part of a sample that, as a whole, favours compounds with a hit. Of some 83,000 tested, about 20% had one in any assay.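 Values shown are percent growth following 48 h exposure of cells in 96-well plates to a single concentration of compound; below 10 was considered active.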 Values without a mark were called inactive. The source made the active and inactive calls.

`CCCCCCCCCC[N+](C)(C)C`: the growth with DU-145 prostate was 34%; with K-562 leukemia it was 22.3%; in the test with MALME-3M melanoma, 24.8%; in the test with MDA-MB-231 breast it was 14.3%; in the test with RXF 393 renal, -42.3% (active); in the test on SF-268 CNS, 13.2%. The growth with SF-295 CNS is 36.1%; in the test with SF-539 CNS, 1.4% (active); in the test with UACC-257 melanoma, 66.3%; in the test with M14 melanoma it was 6.8% (active).
In the case of `CC[N+](C)(C)N`, the growth is 118% in the test on DU-145 prostate; 103% with K-562 leukemia; 112% in the test on MALME-3M melanoma; 106% with MDA-MB-231 breast; 94.3% with RXF 393 renal; 110% in the test with SF-268 CNS. Further, the growth is 104% in the test with SF-295 CNS, 109% in the test with SF-539 CNS, 110% with UACC-257 melanoma and 107% in the test on M14 melanoma.
In the case of `CC(=O)Nc1nc(C)c(C(=O)NNC(=O)Nc2ccccc2)s1`, the growth with DU-145 prostate is 101%; in the test with K-562 leukemia, 114%; in the test on MALME-3M melanoma, 126%; in the test on MDA-MB-231 breast, 89.6%; in the test on RXF 393 renal, 121%; in the test on SF-268 CNS it was 99.8%. Moreover, the growth in the test with SF-295 CNS was 116%; in the test on SF-539 CNS, 99.4%; in the test with UACC-257 melanoma, 116%; with M14 melanoma, 107%.
`O=C1/C(=N\c2cc(=O)[nH]n2S(=O)(=O)c2ccccc2)Nc2ccccc21`: the growth is 108% with DU-145 prostate; 98.7% in the test with K-562 leukemia; 95.1% in the test on MALME-3M melanoma; 96.5% with MDA-MB-231 breast; 101% with RXF 393 renal; 97.6% with SF-268 CNS. The growth in the test with SF-295 CNS is 101%; in the test on SF-539 CNS, 94.8%; in the test with UACC-257 melanoma it was 123%; in the test with M14 melanoma, 91.1%.
Take `c1ccc(C(=NNc2nc3ccccc3o2)c2ccccn2)nc1`: the growth is 20.3% in the test on DU-145 prostate; 10.9% in the test on K-562 leukemia; 19.5% in the test with MALME-3M melanoma; 29.7% with MDA-MB-231 breast; 16.4% in the test with RXF 393 renal; 7.72% (active) in the test on SF-268 CNS. Also, the growth with SF-295 CNS is 0.423% (active); with SF-539 CNS, 2.62% (active); in the test on UACC-257 melanoma, -1.59% (active); with M14 melanoma, -4.91% (active).
As for `O=P(OCCCl)(OCCCl)C(O)c1ccccc1Cl` (stereo not given), the growth with DU-145 prostate was 112%; in the test on K-562 leukemia it was 96.6%; in the test with MALME-3M melanoma, 96.7%; in the test on MDA-MB-231 breast it was 108%; with RXF 393 renal, 125%; with SF-268 CNS it was 103%. The growth with SF-295 CNS was 102%; in the test with SF-539 CNS, 98.1%; with UACC-257 melanoma it was 137%; in the test on M14 melanoma, 105%.
For the compound `COC(=O)C(N)CC(C)C` (stereo not given), the growth with DU-145 prostate was 101%; in the test with K-562 leukemia it was 88.8%; in the test on MALME-3M melanoma, 95.2%; in the test with MDA-MB-231 breast it was -50.4% (active); in the test with RXF 393 renal, 98.2%; in the test with SF-268 CNS, 96.8%. Further, the growth in the test on SF-295 CNS was 109%; in the test with SF-539 CNS, 112%; in the test on UACC-257 melanoma, 102%; with M14 melanoma, 92.6%.
`COc1ccc(-c2nc(SCC(C)C)nc(Nc3ccc(C)cc3)c2C#N)cc1`: the growth was 85.9% with DU-145 prostate; 68.8% in the test on K-562 leukemia; 74.3% in the test on MALME-3M melanoma; 68.4% in the test on MDA-MB-231 breast; 88.2% with RXF 393 renal; 85.3% in the test with SF-268 CNS. Besides, the growth with SF-295 CNS was 64.4%; with SF-539 CNS, 63.5%; in the test with UACC-257 melanoma, 103%; with M14 melanoma, 88.8%.
As to `COc1cc(-c2nn(-c3ccc(NC(=O)c4ccc(Cl)c(C(F)(F)F)c4)cc3)cc2-c2ccncc2)ccc1Cl`, the growth in the test on DU-145 prostate is 45.2%; with K-562 leukemia it was 8.48% (active); in the test on MALME-3M melanoma it was 14.9%; in the test with MDA-MB-231 breast, 3.94% (active); with RXF 393 renal, -56.3% (active); with SF-268 CNS, 43.8%. The growth is -33.2% (active) in the test on SF-295 CNS, 13% with SF-539 CNS, 54.2% in the test on UACC-257 melanoma and -44.3% (active) in the test with M14 melanoma.
Consider `CCCC[N+](C)(N)CCCC`, for which the growth is 111% with DU-145 prostate; 103% in the test with K-562 leukemia; 107% with MALME-3M melanoma; 108% with MDA-MB-231 breast; 115% with RXF 393 renal; 112% in the test with SF-268 CNS. The growth in the test on SF-295 CNS is 94.5%; in the test with SF-539 CNS, 101%; with UACC-257 melanoma, 106%; with M14 melanoma, 100%.
As for `Nc1nc2c(c3cnccc13)C(c1cccc(Cl)c1)Cc1cnccc1-2` (stereo not given), the growth with DU-145 prostate was 10.7%; in the test with K-562 leukemia, 9.68% (active); with MALME-3M melanoma, 62.4%; in the test on MDA-MB-231 breast, 8.99% (active); in the test on RXF 393 renal, 7.47% (active); in the test on SF-268 CNS, 20.7%. The growth is 8.34% (active) in the test with SF-295 CNS, -18.5% (active) in the test with SF-539 CNS, 60.2% in the test with UACC-257 melanoma and 1.08% (active) in the test with M14 melanoma.
For the compound `C/C=C/C/C=C/[C@H](C)C[C@H](O)[C@@H]1C[C@@H]2O[C@H]2/C=C/[C@H](O)[C@@H](O)/C=C/C[C@H](C)CC(=O)O1`, the growth with DU-145 prostate is 90.7%; in the test with K-562 leukemia it was 65.8%; in the test on MALME-3M melanoma, 103%; in the test with MDA-MB-231 breast, 90%; in the test with RXF 393 renal it was 117%; in the test with SF-268 CNS, 85.8%. The growth is 84.5% with SF-295 CNS, 85.2% with SF-539 CNS, 110% with UACC-257 melanoma and 81.5% with M14 melanoma.
In the case of `[2H]c1nc(=Nc2cc(NC(=O)C=C)c(N(C)CCN(C)C)cc2OC)[nH]c(-c2cn(C([2H])([2H])[2H])c3ccccc23)c1[2H]`, the growth in the test on DU-145 prostate was 45%; with K-562 leukemia, -18.3% (active); with MALME-3M melanoma it was 8.26% (active); in the test with MDA-MB-231 breast, 54%; in the test with RXF 393 renal, 44.1%; in the test with SF-268 CNS, 51.2%. The growth is 85.4% with SF-295 CNS, 40.5% with SF-539 CNS, -2.01% (active) in the test with UACC-257 melanoma and -52.7% (active) in the test on M14 melanoma.
On to `Brc1ccc(-c2nc3ccccc3s2)cc1`, for which the growth was 108% with DU-145 prostate; 96.2% in the test with K-562 leukemia; 95.8% with MALME-3M melanoma; 82.4% with MDA-MB-231 breast; 96% with RXF 393 renal; 90% in the test with SF-268 CNS. Besides, the growth in the test with SF-295 CNS was 98%; with SF-539 CNS it was 93.2%; in the test on UACC-257 melanoma it was 117%; in the test on M14 melanoma, 97.7%.
Turning to `COC(=O)c1ccc2[nH]c(O)c(C(=Nc3ccc(N(C)C(=O)CN4CCN(C)CC4)cc3)c3ccc(OC)cc3)c2c1`, the growth was 21.1% in the test on DU-145 prostate; 4.93% (active) in the test on K-562 leukemia; 6.81% (active) in the test on MALME-3M melanoma; 23.6% in the test on MDA-MB-231 breast; -24.8% (active) in the test on RXF 393 renal; 21.3% in the test on SF-268 CNS. In addition, the growth is 37.6% in the test on SF-295 CNS, -0.308% (active) in the test with SF-539 CNS, 48.9% in the test with UACC-257 melanoma and 14.3% in the test on M14 melanoma.
For `CCOC(=O)c1c2c(cn1Cc1ccccc1)-c1oncc1CC2`, the growth was 107% in the test with DU-145 prostate; 101% with K-562 leukemia; 114% in the test on MALME-3M melanoma; 90.6% in the test on MDA-MB-231 breast; 93.3% in the test on RXF 393 renal; 83.6% with SF-268 CNS. Also, the growth is 98.5% in the test on SF-295 CNS, 86% in the test with SF-539 CNS, 112% with UACC-257 melanoma and 111% with M14 melanoma.
Turning to `C/C(=N\Nc1ccc(Cl)cn1)c1ccc2ccccc2n1`, the growth with DU-145 prostate was 19.9%; with K-562 leukemia, 5.97% (active); in the test on MALME-3M melanoma it was 10.6%; in the test on MDA-MB-231 breast it was 31.5%; in the test on RXF 393 renal it was 30.5%; in the test on SF-268 CNS, 10.3%. In addition, the growth in the test with SF-295 CNS is 2.94% (active); in the test on SF-539 CNS, 3.44% (active); in the test with UACC-257 melanoma, -19.9% (active); in the test on M14 melanoma, 0.159% (active).
Regarding `CC(=O)Nc1nc(C)c(C(=O)N/N=C/c2cccs2)s1`, the growth in the test with DU-145 prostate was 115%; with K-562 leukemia it was 108%; in the test on MALME-3M melanoma, 117%; in the test on MDA-MB-231 breast, 89.3%; with RXF 393 renal it was 113%; in the test with SF-268 CNS it was 97%. Also, the growth in the test on SF-295 CNS was 96.2%; in the test with SF-539 CNS, 99.3%; in the test on UACC-257 melanoma, 109%; in the test with M14 melanoma, 95.7%.
`CC1(C)C(O)NC(Cl)=C(C#N)C1(C#N)C#N` (stereo not given): the growth is 110% in the test on DU-145 prostate; 94.4% with K-562 leukemia; 136% in the test with MALME-3M melanoma; 111% in the test with MDA-MB-231 breast; 7.52% (active) in the test with RXF 393 renal; 123% in the test on SF-268 CNS. Besides, the growth in the test with SF-295 CNS is 174%; with SF-539 CNS it was 95.9%; in the test with UACC-257 melanoma, 109%; with M14 melanoma, 110%.
Take `Nc1nc2c(c3ncncc13)C(c1cccc(C(F)(F)F)c1)Cc1ncncc1-2` (stereo not given): the growth in the test with DU-145 prostate was 15.6%; in the test with K-562 leukemia, 16.9%; in the test with MALME-3M melanoma it was 66.2%; in the test with MDA-MB-231 breast it was 45%; with RXF 393 renal, 6.31% (active); with SF-268 CNS, 45.8%. In addition, the growth is 11.9% in the test on SF-295 CNS, -26.6% (active) with SF-539 CNS, 67.9% in the test with UACC-257 melanoma and 11.4% with M14 melanoma.

Values taken from PubChem BioAssay (NCI).
